Several values for one entry are separate records, joined by “and”; a condition that tells them apart may be missing. Equal entries are not always repeated. Inconclusive results are not listed. Where a call stands in place of a potency, no number is given. More than one record can exist for a structure, and the calls need not agree. Activity calls are given as the source filed them. Calls follow the shape of the dose curve; as a rule, active = well fitted curve in the direction sought with a large enough effect in the repeat runs; inconclusive = weak or mixed curves; inactive = no such curve, though single readings can be large; an effect the other way counts as inactive or inconclusive.
What was measured:
[1] = Human pregnane X receptor (PXR) small molecule agonists, qHTS cell viability counter screen (AID 1346977); also: nearly all actives have a fitted effect of over 50% in size
Outline: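 PXR-Luc HepG2 cells in medium with 5% charcoal-stripped FBS were pre-incubated 5hr, then exposed to compounds for 24hr at 37C. Viability was read in the same wells by CellTiter-Fluor fluorescence, reagent added after 23hr with a 1hr incubation.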

[2] = Caspase-3/7 induction in HepG2 cells by small molecules, qHTS assay (AID 1346978); also: nearly all actives have a fitted effect of over 15% in size
Outline: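 Wild-type HepG2 cells, 2,000/well, settled 5 hr at 37 C and 5% CO2, then compound-treated for 17 hr; caspase-3/7 activity read by luminescent Caspase-Glo 3/7 after 30 min at room temperature.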

[3] = Caspase-3/7 induction in CHO-K1 cells by small molecules, qHTS cell viability counter screen (AID 1346979); also: nearly all actives have a fitted effect of over 35% in size; also: potency is read from the fitted curve at half-maximal effect
Outline: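 Wild-type CHO-K1 cells were seeded at 1,500 per well, rested 5hr at 37 C, then exposed to compounds in DMSO. After 16hr, CellTiter-Fluor reagent was added and fluorescence read 1hr later as the viability measure.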

[4] = Caspase-3/7 induction in CHO-K1 cells by small molecules, qHTS assay (AID 1346980); also: nearly all actives have a fitted effect of over 15% in size
Outline: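 Wild-type CHO-K1 cells exposed to compounds for 17hr at 37 C, 5% CO2. Caspase-3/7 activity then measured by Caspase-Glo 3/7 luminescence after 30min at room temperature.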

[5] = Caspase-3/7 induction in HepG2 cells by small molecules, qHTS cell viability counter screen (AID 1346981); also: series mostly up to about 92 µM; nearly all actives have a fitted effect of over 30% in size
Outline: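 Wild-type HepG2 cells (2,000/well) were allowed to settle for 5 hr at 37 C, 5% CO2, then dosed with compounds in DMSO by pin transfer. After 16 hr at 37 C, CellTiter-Fluor was added and fluorescence read 1 hr later.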

[6] = molecular target: Nuclear receptor subfamily 1 group I member 2 (Homo sapiens) (UniProt O75469); assay: Human pregnane X receptor (PXR) small molecule agonists, qHTS assay (AID 1346982); also: nearly all actives have a fitted effect of over 35% in size
Chain of Nuclear receptor subfamily 1 group I member 2 (Homo sapiens) (O75469 whole entry, looked up): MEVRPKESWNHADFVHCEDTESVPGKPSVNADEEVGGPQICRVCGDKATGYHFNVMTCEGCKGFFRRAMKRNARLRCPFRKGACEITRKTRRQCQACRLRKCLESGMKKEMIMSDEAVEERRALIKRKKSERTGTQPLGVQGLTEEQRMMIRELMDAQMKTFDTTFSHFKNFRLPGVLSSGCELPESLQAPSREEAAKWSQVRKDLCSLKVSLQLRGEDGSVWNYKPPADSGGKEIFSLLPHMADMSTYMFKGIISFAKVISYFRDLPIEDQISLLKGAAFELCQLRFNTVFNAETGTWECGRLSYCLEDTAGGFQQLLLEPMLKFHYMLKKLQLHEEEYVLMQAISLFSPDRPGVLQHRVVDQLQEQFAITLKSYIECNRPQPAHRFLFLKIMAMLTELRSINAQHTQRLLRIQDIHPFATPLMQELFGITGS
Outline: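 PXR-Luc HepG2 cells (CYP3A4 promoter-driven luciferase) were seeded in medium with 5% charcoal-stripped FBS, left 5 hr at 37 C, then exposed to compounds in DMSO for 24 hr. Luminescence was read after ONE-Glo addition.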

[7] = molecular target: Nuclear receptor subfamily 1 group I member 2 (Rattus norvegicus) (UniProt Q9R1A7); assay: Rat pregnane X receptor (rPXR) activation by small molecules, qHTS assay (AID 1346983); settings: rPXR luciferase reporter cells, One-Glo luminescence, 24 h; stronger effect = higher value; also: nearly all actives have a fitted effect of over 20% in size
Chain of Nuclear receptor subfamily 1 group I member 2 (Rattus norvegicus) (Q9R1A7 whole entry, looked up): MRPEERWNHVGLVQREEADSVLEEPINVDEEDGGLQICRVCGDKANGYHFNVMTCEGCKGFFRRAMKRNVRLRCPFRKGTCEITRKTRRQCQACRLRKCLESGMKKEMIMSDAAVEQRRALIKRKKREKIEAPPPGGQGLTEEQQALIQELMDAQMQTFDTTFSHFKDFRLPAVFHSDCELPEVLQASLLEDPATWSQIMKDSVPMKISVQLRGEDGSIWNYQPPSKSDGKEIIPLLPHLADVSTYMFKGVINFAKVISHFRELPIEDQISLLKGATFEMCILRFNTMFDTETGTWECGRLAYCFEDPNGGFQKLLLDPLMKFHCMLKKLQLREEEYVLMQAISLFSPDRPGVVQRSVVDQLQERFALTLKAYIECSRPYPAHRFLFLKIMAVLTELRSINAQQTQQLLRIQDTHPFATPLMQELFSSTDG
Outline: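 Cell-based rPXR activation assay: rPXR cells, 2,000 per well, rested 5hr at 37 C, then exposed to compounds in DMSO for 24 hr at 37 C. Luciferase activity read by One-Glo luminescence after 30 min at room temperature.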

[8] = molecular target: Nuclear receptor subfamily 1 group I member 2 (Homo sapiens) (UniProt O75469); assay: CYP3A4 induction through human pregnane X receptor (PXR) by small molecules, qHTS assay (AID 1346984); also: nearly all actives have a fitted effect of over 40% in size
Outline: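 DPX-2 cells (HepG2 co-transfected with PXR and CYP3A4 promoter-luciferase) treated with compounds 24 h at 37C; luciferin-IPA CYP3A4 substrate 3uM final added for 3 h, then One-Glo; luminescence read. qHTS format.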

[9] = molecular target: Nuclear receptor subfamily 1 group I member 2 (Homo sapiens) (UniProt O75469); assay: Human pregnane X receptor (PXR) activation by small molecules, qHTS assay (AID 1346985); also: nearly all actives have a fitted effect of over 40% in size
Outline: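 DPX-2 cells (HepG2 co-transfected with a PXR response element and a CYP3A4-promoter luciferase construct) were seeded at 2,000 per well, rested 5 hr at 37C, then exposed to DMSO-dissolved compounds for 24 hr. Activation was read as luciferase luminescence.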

[10] = molecular target: Cytochrome P450 2D6 (Homo sapiens) (UniProt P10635); assay: Cytochrome P450 Family 2 Subfamily D Member 6 (CYP2D6) small molecule antagonists: luciferase reporter qHTS assay (AID 1671196); also: nearly all actives have a fitted effect of over 50% in size; also: potency is read from the fitted curve at half-maximal effect
Chain of Cytochrome P450 2D6 (Homo sapiens) (P10635 whole entry, looked up): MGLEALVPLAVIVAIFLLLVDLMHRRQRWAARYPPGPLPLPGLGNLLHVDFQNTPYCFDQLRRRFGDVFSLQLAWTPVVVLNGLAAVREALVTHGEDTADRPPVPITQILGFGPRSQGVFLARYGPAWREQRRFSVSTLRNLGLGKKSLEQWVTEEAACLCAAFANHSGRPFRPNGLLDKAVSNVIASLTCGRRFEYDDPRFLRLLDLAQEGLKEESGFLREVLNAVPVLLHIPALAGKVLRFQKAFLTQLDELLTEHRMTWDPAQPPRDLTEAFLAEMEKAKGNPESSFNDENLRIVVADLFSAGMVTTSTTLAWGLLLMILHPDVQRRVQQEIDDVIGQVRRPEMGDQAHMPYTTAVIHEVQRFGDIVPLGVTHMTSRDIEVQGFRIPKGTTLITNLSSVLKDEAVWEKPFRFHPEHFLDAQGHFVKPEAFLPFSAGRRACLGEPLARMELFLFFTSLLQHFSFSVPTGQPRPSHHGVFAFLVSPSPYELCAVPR
Outline: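 CYP2D6 enzyme–substrate mix was held with compound for 10 min at room temperature, then NADPH regeneration solution was added and the reaction ran 1 h at room temperature. Luciferin product was detected by luminescence after 20 min with detection reagent.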

[11] = molecular target: Cytochrome P450 2C19 (Homo sapiens) (UniProt P33261); assay: Cytochrome P450 Family 2 Subfamily C Member 19 (CYP2C19) small molecule antagonists: luciferase reporter qHTS assay (AID 1671197); also: nearly all actives have a fitted effect of over 65% in size; also: potency is read from the fitted curve at half-maximal effect
Chain of Cytochrome P450 2C19 (Homo sapiens) (P33261 whole entry, looked up): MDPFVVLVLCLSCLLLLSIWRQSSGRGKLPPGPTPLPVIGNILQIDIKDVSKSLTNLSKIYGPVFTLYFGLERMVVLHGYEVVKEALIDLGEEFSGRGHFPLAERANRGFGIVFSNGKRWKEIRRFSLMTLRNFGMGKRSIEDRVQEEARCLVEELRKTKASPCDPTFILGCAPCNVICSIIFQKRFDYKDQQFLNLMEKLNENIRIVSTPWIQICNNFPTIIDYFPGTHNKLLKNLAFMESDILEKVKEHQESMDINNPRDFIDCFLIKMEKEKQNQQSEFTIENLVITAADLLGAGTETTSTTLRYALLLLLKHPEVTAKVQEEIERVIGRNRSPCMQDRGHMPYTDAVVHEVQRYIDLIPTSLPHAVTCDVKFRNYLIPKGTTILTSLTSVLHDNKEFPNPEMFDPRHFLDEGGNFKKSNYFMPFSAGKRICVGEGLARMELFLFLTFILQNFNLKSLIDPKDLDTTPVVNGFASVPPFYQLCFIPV
Outline: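 Compounds were tested on CYP2C19 activity via proluciferin conversion to luciferin. The 37C, 1 h reaction followed NADPH addition; detection reagent stopped it.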

[12] = molecular target: Cytochrome P450 1A2 (Homo sapiens) (UniProt P05177); assay: Cytochrome P450 Family 1 Subfamily A Member 2 (CYP1A2) small molecule antagonists: luciferase reporter qHTS assay (AID 1671199); also: nearly all actives have a fitted effect of over 50% in size; also: potency is read from the fitted curve at half-maximal effect
Chain of Cytochrome P450 1A2 (Homo sapiens) (P05177 whole entry, looked up): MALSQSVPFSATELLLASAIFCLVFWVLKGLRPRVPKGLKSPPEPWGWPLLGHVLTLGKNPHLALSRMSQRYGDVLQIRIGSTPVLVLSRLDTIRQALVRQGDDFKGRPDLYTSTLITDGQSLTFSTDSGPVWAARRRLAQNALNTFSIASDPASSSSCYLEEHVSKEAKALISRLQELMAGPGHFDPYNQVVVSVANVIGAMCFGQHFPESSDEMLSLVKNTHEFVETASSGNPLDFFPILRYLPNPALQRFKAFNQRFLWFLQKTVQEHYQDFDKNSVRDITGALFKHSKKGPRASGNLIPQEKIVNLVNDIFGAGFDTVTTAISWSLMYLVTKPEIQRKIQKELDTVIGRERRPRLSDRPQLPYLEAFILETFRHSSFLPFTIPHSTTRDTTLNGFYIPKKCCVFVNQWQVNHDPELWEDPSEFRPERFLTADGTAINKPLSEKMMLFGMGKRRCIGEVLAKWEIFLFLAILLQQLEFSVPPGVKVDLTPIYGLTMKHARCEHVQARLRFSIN
Outline: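 Human CYP1A2 activity measured with a P450-Glo proluciferin substrate; compounds in DMSO preincubated 10 min at room temperature with enzyme-substrate mix, then NADPH regeneration system added for 1 h. Luciferin detection reagent, 20 min, luminescence read.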

[13] = molecular target: Voltage-gated inwardly rectifying potassium channel KCNH2 (Homo sapiens) (UniProt Q12809); assay: Human Ether-a-go-go-Related Gene (hERG) channel small molecule antagonists: fluorescence cell-based qHTS assay (AID 1671200);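 also: hERG-expressing U2OS cells given a thallium stimulus after FluxOR II dye loading; series mostly up to about 77 µM; nearly all actives have a fitted effect of over 50% in size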
Chain of Voltage-gated inwardly rectifying potassium channel KCNH2 (Homo sapiens) (Q12809 whole entry, looked up): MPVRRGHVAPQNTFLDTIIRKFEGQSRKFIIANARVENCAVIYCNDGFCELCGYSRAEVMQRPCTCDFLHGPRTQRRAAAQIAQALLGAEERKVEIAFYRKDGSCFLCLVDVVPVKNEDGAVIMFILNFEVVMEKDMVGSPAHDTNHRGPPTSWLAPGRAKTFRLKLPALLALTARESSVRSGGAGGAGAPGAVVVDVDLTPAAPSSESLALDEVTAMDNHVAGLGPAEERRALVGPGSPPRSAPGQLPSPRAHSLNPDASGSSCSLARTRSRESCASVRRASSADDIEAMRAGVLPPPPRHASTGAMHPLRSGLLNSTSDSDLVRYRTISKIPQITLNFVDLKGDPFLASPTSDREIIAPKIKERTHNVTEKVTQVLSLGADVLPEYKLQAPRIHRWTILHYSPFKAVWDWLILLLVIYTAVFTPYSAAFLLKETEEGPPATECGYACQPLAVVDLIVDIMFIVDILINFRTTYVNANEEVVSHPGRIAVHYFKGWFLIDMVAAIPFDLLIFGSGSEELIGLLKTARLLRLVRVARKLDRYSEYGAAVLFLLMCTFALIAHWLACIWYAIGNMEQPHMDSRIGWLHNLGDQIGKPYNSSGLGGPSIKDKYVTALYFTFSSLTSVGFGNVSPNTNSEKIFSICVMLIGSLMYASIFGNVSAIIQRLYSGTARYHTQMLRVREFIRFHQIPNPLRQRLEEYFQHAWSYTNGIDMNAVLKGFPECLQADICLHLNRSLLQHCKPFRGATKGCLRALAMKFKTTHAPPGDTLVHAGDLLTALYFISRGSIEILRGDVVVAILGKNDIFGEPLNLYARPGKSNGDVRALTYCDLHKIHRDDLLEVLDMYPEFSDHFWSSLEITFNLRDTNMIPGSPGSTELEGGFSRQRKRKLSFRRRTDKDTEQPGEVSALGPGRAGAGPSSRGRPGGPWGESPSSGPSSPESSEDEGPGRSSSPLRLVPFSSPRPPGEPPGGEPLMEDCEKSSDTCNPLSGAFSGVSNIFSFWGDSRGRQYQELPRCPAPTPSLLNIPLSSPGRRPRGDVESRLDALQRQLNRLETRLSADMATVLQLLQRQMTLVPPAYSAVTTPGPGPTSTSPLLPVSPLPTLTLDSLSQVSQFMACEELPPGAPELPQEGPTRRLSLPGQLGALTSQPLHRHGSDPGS
Outline: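 U2OS cells expressing the channel were plated at 1000 cells/well, incubated overnight at 37 C, then loaded with FluxOR II thallium-sensitive dye for 1 h at room temperature in the dark, with a further 10 min at room temperature before stimulation.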

[14] = molecular target: Cytochrome P450 2C9 (Homo sapiens) (UniProt P11712); assay: Cytochrome P450 Family 2 Subfamily C Member 9 (CYP2C9) small molecule antagonists: luciferase reporter qHTS assay (AID 1671198); also: nearly all actives have a fitted effect of over 50% in size; also: potency is read from the fitted curve at half-maximal effect
Chain of Cytochrome P450 2C9 (Homo sapiens) (P11712 whole entry, looked up): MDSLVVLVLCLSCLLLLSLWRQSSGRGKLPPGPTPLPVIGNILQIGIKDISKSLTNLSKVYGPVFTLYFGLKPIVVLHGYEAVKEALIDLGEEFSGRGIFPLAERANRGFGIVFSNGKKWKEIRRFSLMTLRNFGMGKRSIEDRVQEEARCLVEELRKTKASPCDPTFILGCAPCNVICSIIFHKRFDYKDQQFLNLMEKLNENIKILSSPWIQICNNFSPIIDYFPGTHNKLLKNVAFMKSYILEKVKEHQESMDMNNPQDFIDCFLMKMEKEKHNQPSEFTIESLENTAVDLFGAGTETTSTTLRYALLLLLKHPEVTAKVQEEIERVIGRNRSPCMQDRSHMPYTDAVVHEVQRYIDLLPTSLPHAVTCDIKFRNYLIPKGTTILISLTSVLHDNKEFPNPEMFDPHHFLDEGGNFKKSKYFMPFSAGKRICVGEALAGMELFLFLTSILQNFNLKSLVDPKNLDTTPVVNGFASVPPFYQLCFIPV
Outline: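 P450-Glo proluciferin substrate with CYP2C9 enzyme; 10 min RT preincubation, then NADPH regeneration 1 h at 37C; luciferin detection reagent 20 min RT, luminescence in relative luminescence units.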

[15] = molecular target: Cytochrome P450 3A4 (Homo sapiens) (UniProt P08684); assay: Cytochrome P450 Family 3 Subfamily A Member 4 (CYP3A4) small molecule antagonists: luciferase reporter qHTS assay (AID 1671201); also: nearly all actives have a fitted effect of over 50% in size; also: potency is read from the fitted curve at half-maximal effect
Chain of Cytochrome P450 3A4 (Homo sapiens) (P08684 whole entry, looked up): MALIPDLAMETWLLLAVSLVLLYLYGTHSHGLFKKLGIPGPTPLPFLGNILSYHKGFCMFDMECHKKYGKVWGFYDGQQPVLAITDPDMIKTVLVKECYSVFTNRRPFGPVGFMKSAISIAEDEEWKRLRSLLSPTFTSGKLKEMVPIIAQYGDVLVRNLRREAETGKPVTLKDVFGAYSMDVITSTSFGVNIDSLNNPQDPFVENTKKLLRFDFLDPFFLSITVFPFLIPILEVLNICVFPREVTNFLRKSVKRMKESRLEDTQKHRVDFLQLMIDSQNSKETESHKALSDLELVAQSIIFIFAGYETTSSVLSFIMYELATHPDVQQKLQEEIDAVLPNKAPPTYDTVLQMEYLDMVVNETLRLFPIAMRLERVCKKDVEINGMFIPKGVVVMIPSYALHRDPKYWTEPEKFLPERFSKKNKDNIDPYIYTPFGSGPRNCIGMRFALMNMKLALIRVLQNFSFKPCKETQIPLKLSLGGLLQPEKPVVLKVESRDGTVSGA
Outline: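 P450-Glo CYP3A4 system with proluciferin substrate; compounds preincubated 10 min RT with enzyme-substrate mix, then NADPH regeneration added for 1 h RT. Detection reagent 20 min, luminescence read as relative luminescence units.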

Row | Compound | Potency [1] | Potency [2] | Potency [3] | Potency [4] | Potency [5] | Potency [6] | max activation [7] | Potency [8] | outcome [9] | Potency [10] | Potency [11] | Potency [12] | Potency [13] | Potency [14] | Potency [15]
1 | CC(=O)OC[C@H]1O[C@@](COC(C)=O)(O[C@H]2O[C@H](COC(C)=O)[C@@H](OC(C)=O)[C@H](OC(C)=O)[C@H]2OC(C)=O)[C@@H](OC(C)=O)[C@@H]1OC(C)=O | inactive | inactive | inactive | inactive | inactive | inactive | -1.94% (inactive) | inactive | inactive | inactive | inactive | inactive | inactive | – | –
2 | Cc1nnc(NS(=O)(=O)c2ccc(N)cc2)s1 | inactive | inactive | inactive | inactive | inactive | inactive | – | – | – | inactive | 39.8 µM (active) | inactive | inactive | 35.5 µM (active) | inactive
3 | CC/C(C)=N/O | inactive | inactive | inactive | inactive | inactive | inactive | – | – | – | inactive | inactive | inactive | inactive | inactive | inactive
4 | CC(=O)OC/C=C(\C)CCC=C(C)C | inactive | inactive | inactive | inactive | inactive | inactive | – | – | – | inactive | inactive and 39.9 µM (active) | inactive | inactive | inactive and 39.9 µM (active) | inactive and 31.7 µM (active)
5 | OCCOCCOCCOCCOCCO | inactive | inactive | 15.7 µM (active) and inactive | inactive | inactive | – | – | – | – | – | – | – | – | – | –
6 | CC(COCC(C)OC(=O)c1ccccc1)OC(=O)c1ccccc1 (stereo unspecified) | inactive | inactive | inactive | inactive | inactive | inactive | – | – | – | inactive | 19.9 µM (active) and 11.2 µM (active) | 9.95 µM (active) and 6.33 µM (active) | – | 6.28 µM (active) and 5.64 µM (active) | inactive
7 | CN1Cc2c(N)cccc2C(c2ccccc2)C1 (stereo unspecified) | inactive | inactive | inactive | inactive | inactive | inactive | -2.53% (inactive) | inactive | inactive | 5.03 µM (active) and 12.3 µM (active) | inactive | inactive | inactive | – | inactive
8 | Cc1ccc(C)c(S(=O)(=O)O)c1 | inactive | inactive | inactive | inactive | inactive | inactive | – | – | – | 64.4 µM (active) and inactive | inactive | inactive | – | inactive | inactive
9 | C=C(C)CC(C)(C)C | inactive | inactive | inactive | inactive | inactive | inactive | – | – | – | inactive | inactive | inactive | inactive | inactive | inactive
10 | CCCCCCCC(=O)O | inactive | inactive | inactive | inactive | inactive | inactive | 0.66% (inactive) | inactive | inactive | inactive | 38.5 µM (active) and inactive | inactive | inactive | – | inactive
11 | Cc1ccccc1C=O | inactive | inactive | inactive | inactive | inactive | inactive | – | – | – | inactive | inactive | inactive | inactive | inactive | inactive
12 | CC(=O)Nc1ccc(CC(=O)O)cc1 | inactive | inactive | inactive | inactive | inactive | inactive | -3.84% (inactive) | inactive | inactive | inactive | inactive | inactive | inactive | – | inactive
13 | C[n+]1ccn(CCO)c1 | inactive | inactive | inactive | inactive | inactive | inactive | – | – | – | inactive | inactive | inactive | inactive | inactive | inactive
14 | O=C(O)C1=NN(c2ccc(S(=O)(=O)O)cc2)C(=O)C1 | inactive | inactive | inactive | inactive | inactive | inactive | – | – | – | inactive | 35.6 µM (active) | 35.6 µM (active) and inactive | inactive | inactive | inactive
15 | CC1(C)[C@@H](O[C@H]2O[C@H](C(=O)O)[C@@H](O)[C@H](O)[C@H]2O[C@@H]2O[C@H](C(=O)O)[C@@H](O)[C@H](O)[C@H]2O)CC[C@]2(C)[C@H]3C(=O)C=C4[C@@H]5C[C@@](C)(C(=O)O)CC[C@]5(C)CC[C@@]4(C)[C@]3(C)CC[C@@H]12 | inactive | inactive | inactive | inactive | inactive | inactive | -0.648% (inactive) | inactive | inactive | inactive | inactive | inactive | inactive | inactive | inactive
16 | COC(=O)CCCCC(=O)OC | inactive | inactive | inactive | inactive | inactive | inactive | – | – | – | inactive | inactive | inactive | – | inactive | inactive
17 | COC(=O)OC | inactive | inactive | inactive | inactive | inactive | inactive | – | – | – | inactive | inactive | inactive | inactive | inactive | inactive
18 | CCCCCCCCCCCCCC(=O)O | inactive | inactive | inactive | inactive | inactive | inactive | – | – | – | inactive | inactive | inactive and 71 µM (active) | inactive | inactive | inactive
